# Assay results as given in PubChem BioAssay AID1345085 (National Center for Advancing Translational Sciences (NCATS), 2018).
# Results filed as inconclusive are left out. Calls of active or inactive are those of the source. Calls follow the shape of the dose curve; as a rule, active = well fitted cell-killing curve with a large enough effect; inconclusive = small, poorly fitted or top-dose-only effect, or effect the other way; inactive = no such curve, though single readings can be large or run the other way.
# Test system: Jar
# Experiment: Confirmatory qHTS for gynecologic anti-cancer compounds from libraries of approved drugs and bioactive compounds; also: nearly all actives have a fitted effect of over 55% in size
# Details: gynecologic cancer cell panel viability, ATPlite luminescence, 48 h; series mostly up to 57.6 µM; activity change, negative = viability loss: at the top concentration
# Procedure, shortened: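 Cells (1,000/well) were plated, left 16 h at 37 C/5% CO2, then given compound at 11 concentrations (1:3) from 57.5 uM to 0.977 nM for 48 h. ATPlite luminescence after 15 min at room temperature gave IC50 values.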
# % is scaled to controls: 0 for no effect and ±100 for the full control effect; potency is read from the fitted curve at half-maximal effect.
SMILES,Potency,"activity change, negative = viability loss"
C[C@@]1(C(=O)Nc2ccc(F)nc2)CCCN1c1nc(Nc2cc(C3CC3)[nH]n2)c2cccn2n1,8.63 µM (active),
COc1cccc2c1C(=O)c1c(O)c3c(c(O)c1C2=O)C[C@@](O)(C(=O)CO)C[C@@H]3O[C@H]1C[C@H](N)[C@H](O)[C@H](C)O1,1.72 µM (active),
CC(C)n1c(/C=C/[C@@H](O)C[C@@H](O)CC(=O)O)c(-c2ccc(F)cc2)c2ccccc21,10.9 µM (active),
CC1=C(CO)C(=O)O[C@@H]([C@@H](C)[C@H]2CC[C@H]3[C@@H]4C[C@H]5O[C@]56[C@@H](O)C=CC(=O)[C@]6(C)[C@H]4CC[C@]23C)C1,8.41 µM (active),
CC[C@@]1(O)C(=O)OCc2c1cc1n(c2=O)Cc2c-1nc1ccccc1c2/C=N/OC(C)(C)C,0.968 µM (active),
CS(=O)(=O)c1ccc(-c2cnc(N)c(C(=O)Nc3ccccc3)n2)cc1,,-4.41% (inactive)
Cc1ccc(NC(=O)c2ccc(CN3CCN(C)CC3)cc2)cc1Nc1nccc(-c2cccnc2)n1,,-3.28% (inactive)
COc1ccc(-c2nc3ccc(C4=NNC(=O)CC4C)cc3[nH]2)cc1 (configuration not stated),21.7 µM (active),
Cc1nc(N)sc1-c1ccnc(Nc2ccc(N3CCOCC3)cc2)n1,3.85 µM (active),
CCN1CCN(Cc2ccc(-c3cc4c(NC(C)c5ccccc5)ncnc4[nH]3)cc2)CC1 (configuration not stated),21.7 µM (active),
C#C[C@]1(O)CC[C@H]2[C@@H]3CCC4=CC(=O)CC[C@@H]4[C@H]3CC[C@@]21CC,,7.43% (inactive)
CCCCc1nc2cc(/C=C/C(=O)NO)ccc2n1CCN(CC)CC,1.22 µM (active),
O=c1c(-c2ccc(O)cc2)coc2cc(O)cc(O)c12,,-2.15% (inactive)
Cc1cnc(CNC(=O)c2c(=O)c3ccc(N4CCCN(C)CC4)nc3n3c2sc2ccccc23)cn1,,14.2% [at 10.7 µM] (inactive)
CN1CCN(c2ccc(OC(F)(F)F)c(Nc3ncc4c(n3)-c3c(c(C(N)=O)nn3CCO)CC4)c2)CC1,0.153 µM (active),
OC[C@H]1O[C@@H](n2cnc3c(=S)nc[nH]c32)[C@H](O)[C@@H]1O,12.2 µM (active),
Cc1ccc(C(=O)Nc2ccc(CN3CCN(C)CC3)c(C(F)(F)F)c2)cc1C#Cc1cnc2cccnn12,30.6 µM (active),
Cc1nc(Nc2ncc(C(=O)Nc3c(C)cccc3Cl)s2)cc(N2CCN(CCO)CC2)n1,21.7 µM (active),
Cc1nc2ccc(CN(C)c3ccc(C(=O)NC(CCC(=O)O)C(=O)O)s3)cc2c(=O)[nH]1 (configuration not stated),,-20.2% (inactive)

SMILES,Potency,"activity change, negative = viability loss"
CN1C(=O)C(Cc2c[nH]c3ccccc23)NC1=S (configuration not stated),,-8.95% [at 19.5 µM] (inactive)
COc1ccccc1N1CCN(CC(O)COc2cccc3ccccc23)CC1 (configuration not stated),,-22.6% (inactive)
Oc1cn2c(n1)Nc1ccc(Cl)c(Cl)c1C2,,17.7% [at 19.5 µM] (inactive)
CC1=C(/C=C/C(C)=C/C=C/C(C)=C/C(=O)Nc2ccc(O)cc2)C(C)(C)CCC1,21.7 µM (active),
O=C(/C=C/c1cccc(S(=O)(=O)Nc2ccccc2)c1)NO,0.943 µM (active),
Cc1ccn(-c2ccc(-c3ncco3)cc2)c(=O)c1-c1ccc2nc(N)ncc2c1,,-26.5% (inactive)
CCN1C[C@H](C)n2c(c(O)c3c(=O)n(Cc4ccc(F)c(Cl)c4)nc(C(=O)NC)c32)C1=O,,-4.15% (inactive)
COc1cc(N2CCC(N3CCN(C)CC3)CC2)ccc1Nc1ncc(Cl)c(Nc2ccccc2S(=O)(=O)C(C)C)n1,17.2 µM (active),
Nc1ccc(C(=O)Nc2cccc(-c3nc(N4CCOCC4)c4oc5ncccc5c4n3)c2)cn1,5.44 µM (active),
NS(=O)(=O)OC[C@@H]1C[C@@H](n2ccc3c(N[C@H]4CCc5ccccc54)ncnc32)C[C@@H]1O,,-26.3% (inactive)
Cc1cc(Nc2nc(N[C@@H](C)c3ccc(F)cc3)c(C#N)cc2F)n[nH]1,2.73 µM (active),
CCS(=O)(=O)N1CCN(c2ccc(Nc3ncc(C(N)=O)c(NC4CC4)n3)cc2)CC1,12.2 µM (active),
CCN(CC)CCCC(C)Nc1c2ccc(Cl)cc2nc2ccc(OC)cc12 (configuration not stated),,-7.3% (inactive)
FC(F)(F)c1ccc(/C=C/c2nc(COc3ccc(CCCCn4ccnn4)cc3)co2)cc1,0.0172 µM (active),
CO[C@@]12[C@H](COC(N)=O)C3=C(C(=O)C(C)=C(N)C3=O)N1C[C@@H]1N[C@@H]12,,44.4% (inactive)
COc1cc2c(Nc3ccc(NC(=O)c4ccccc4)cc3)ncnc2cc1OCCCN1CCOCC1,38.5 µM (active),
CC(C)C[C@H](NC(=O)[C@H](Cc1ccccc1)NC(=O)c1cnccn1)B(O)O,0.0485 µM (active),
Cc1cc(Nc2nc(N[C@@H](C)c3ncc(F)cn3)ncc2Cl)n[nH]1,,19.1% (inactive)
